Measured values from the supplement of paper PMC9694430.

How the values were obtained:
Assay in all cases: thermal shift delta Tm vs DMSO control; higher = stronger stabilization (binding)
Details in all cases: 12.5 µM; protein concentration 2 µM
LOC_OS02G45750-cb003 = system: LOC_OS02G45750-cb003
Procedure, shortened: (§1)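 Purified, E. coli-expressed rice kinase domain constructs were tested by differential scanning fluorimetry in 96-well plates: 19.5 μl of 2 μM kinase in 100 mM potassium phosphate pH 7.5, 150 mM NaCl, 10% glycerol, 5 × SYPRO Orange, plus compound in DMSO. Fluorescence was read from 25°C to 95°C at 0.05°C/s. Melting temperatures came from Boltzmann fits, and the shift is the triplicate mean relative to protein with DMSO alone.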

LOC_OS02G54510-cb004 = system: LOC_OS02G54510-cb004
Procedure, shortened: as §1

LOC_OS03G04050-cb001 = system: LOC_OS03G04050-cb001
Procedure, shortened: as §1

LOC_OS03G12390-cb001 = system: LOC_OS03G12390-cb001
Procedure, shortened: as §1

LOC_OS03G27990-cb004 = system: LOC_OS03G27990-cb004
Procedure, shortened: as §1

LOC_OS03G50450-cb001 = system: LOC_OS03G50450-cb001
Procedure, shortened: as §1

LOC_OS03G50810-cb003 = system: LOC_OS03G50810-cb003
Procedure, shortened: as §1

LOC_OS04G35114-cb001 = system: LOC_OS04G35114-cb001
Procedure, shortened: as §1

LOC_OS04G38480-cb003 = system: T1, LOC_OS04G38480-cb003
T1 sequence (whole entry): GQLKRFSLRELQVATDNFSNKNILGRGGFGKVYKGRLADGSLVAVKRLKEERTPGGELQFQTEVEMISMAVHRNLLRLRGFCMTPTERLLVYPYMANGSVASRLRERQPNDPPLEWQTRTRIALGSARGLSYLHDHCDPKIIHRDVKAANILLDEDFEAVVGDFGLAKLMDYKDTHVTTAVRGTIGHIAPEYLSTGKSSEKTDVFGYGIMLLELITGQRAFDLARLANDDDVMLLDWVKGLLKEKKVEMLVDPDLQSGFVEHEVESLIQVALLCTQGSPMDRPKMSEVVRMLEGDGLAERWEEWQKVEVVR
Procedure, shortened: as §1

LOC_OS04G41100-cb001 = system: T2, LOC_OS04G41100-cb001
T2 sequence (whole entry): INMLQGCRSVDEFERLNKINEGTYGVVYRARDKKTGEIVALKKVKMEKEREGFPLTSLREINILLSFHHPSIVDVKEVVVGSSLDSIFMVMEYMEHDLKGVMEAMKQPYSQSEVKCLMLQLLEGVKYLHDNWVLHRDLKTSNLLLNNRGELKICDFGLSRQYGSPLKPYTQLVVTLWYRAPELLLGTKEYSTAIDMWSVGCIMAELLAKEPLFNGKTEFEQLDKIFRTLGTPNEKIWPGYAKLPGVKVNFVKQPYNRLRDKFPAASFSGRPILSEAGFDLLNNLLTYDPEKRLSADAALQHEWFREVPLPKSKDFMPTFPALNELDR
Procedure, shortened: as §1

| SMILES | thermal shift delta Tm (LOC_OS02G45750-cb003) [°C] | thermal shift delta Tm (LOC_OS02G54510-cb004) [°C] | thermal shift delta Tm (LOC_OS03G04050-cb001) [°C] | thermal shift delta Tm (LOC_OS03G12390-cb001) [°C] | thermal shift delta Tm (LOC_OS03G27990-cb004) [°C] | thermal shift delta Tm (LOC_OS03G50450-cb001) [°C] | thermal shift delta Tm (LOC_OS03G50810-cb003) [°C] | thermal shift delta Tm (LOC_OS04G35114-cb001) [°C] | thermal shift delta Tm (LOC_OS04G38480-cb003) [°C] | thermal shift delta Tm (LOC_OS04G41100-cb001) [°C] |
| --- | --- | --- | --- | --- | --- | --- | --- | --- | --- | --- |
| CNc1nc(Nc2cnn([C@H]3CCN(C4COC4)C[C@@H]3F)c2Cl)ncc1C(F)(F)F | 10.5 | 0.35 | 0.37 | 9.14 | 2.39 | 5.54 | 4.12 | 4.01 | 3.09 | 0.6 |
| CC[C@@H]1C(=O)N(C)c2cnc(Nc3ccc(C(=O)NC4CCN(C)CC4)cc3OC)nc2N1C1CCCC1 | 1.12 | 0.21 | 0.16 | 2.23 | -0.16 | -0.26 | 0.11 | 0.67 | -0.31 | 0.39 |
| COc1ccc(S(=O)(=O)N(CCO)c2ccccc2CN(C)C/C=C/c2ccc(Cl)cc2)cc1 [KN-93 Phosphate] | 0.73 | -0.27 | 0.31 | -0.19 | 0.2 | 0.48 | 0.29 | 0.92 | 1.75 | 0.58 |
| CN1CCN(S(=O)(=O)c2ccc(-c3cnc(N)c(C(=O)Nc4cccnc4)n3)cc2)CC1 | 3.58 | 0.11 | 0.29 | 1.18 | 0.73 | 0.63 | 0.87 | 2.43 | 1.65 | 0.85 |
| O=C(Nc1ccccc1C(=O)NC1CCCCNC1=O)c1cc2ccccc2s1 (stereo not given) | 0.67 | 0.07 | 0.19 | -0.24 | 0.15 | 0.22 | 0.43 | 0.94 | 1.47 | 0.17 |
| COc1ccc(-c2nc(N3CCOCC3)c3sc(CN(C)c4ncc(C(=O)NO)cn4)cc3n2)cn1 | 0.52 | 0.27 | 0.23 | -0.11 | 0.18 | -0.05 | 0.23 | 0.64 | 0.82 | 0.24 |
| CN1CCC(CNc2ccc3ncc(-c4cccc(OC(F)(F)F)c4)n3n2)CC1 [SGI-1776 free base] | 3.47 | 0.36 | -0.12 | 0.16 | 0.31 | 0.18 | 3.02 | 4.33 | 1.08 | 0.53 |
| CC1=C(C(=O)Nc2cc3cn[nH]c3cc2F)C(c2ccc(C(F)(F)F)cc2)CC(=O)N1 (stereo not given) | 0.16 | 0.13 | 0.03 | 0.32 | -0.07 | 0.15 | 0.56 | 0.15 | 0 | 0.48 |
| Cc1cc(Nc2ncnc3ccc(-c4ccc(CNCCS(C)(=O)=O)o4)cc23)ccc1Oc1ccn2ncnc2c1 [HER2-Inhibitor-1] | 2.59 | 0.24 | 0.79 | 0.49 | 0.37 | 0.76 | 1.21 | 4.39 | 1.57 | 0.72 |
